Screening data deposited in PubChem BioAssay by several laboratories.
Hits are enriched below; roughly 2.8% of the tested compounds scored in any of these assays.
Peg3 prom inh – Peg3 promoter-driven luciferase inhibitors, primary screen, cell-based, HeLa, luciferase luminescence | HeLa PEG-Prom luciferase reporter, overnight | inhibition, % at 20 µM | 1.7% of 360,000 active | AID 588405, 2011;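 active = inhibition of at least 50% at 20 µM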
TRPM1 prom inh – inhibitors of MITF-dependent TRPM1 promoter reporter, primary screen, cell-based, SK-MEL-5, single point, luciferase | SK-MEL-5 TRPM1 promoter luciferase, 24 h | inhibition, % at 12.5 µM | 0.83% of 330,000 active;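 active = mean inhibition across replicates of 60% or more, whatever share of single replicates reaches that level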
Beta2AR agonist – beta2AR agonists driving receptor internalization, primary screen, cell-based, FAP fluorogen, flow cytometry; Beta-2 adrenergic receptor (Homo sapiens), P07550; Am2.2-beta2AR cells; response, % (test concentration not listed); 0.43% of 340,000 active; AID 504454, 2011;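 active = response above a set limit, near 3 SD of response in nonfluorescent compounds, cut at about 42% in these data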
Target sequence (P07550 whole entry, looked up): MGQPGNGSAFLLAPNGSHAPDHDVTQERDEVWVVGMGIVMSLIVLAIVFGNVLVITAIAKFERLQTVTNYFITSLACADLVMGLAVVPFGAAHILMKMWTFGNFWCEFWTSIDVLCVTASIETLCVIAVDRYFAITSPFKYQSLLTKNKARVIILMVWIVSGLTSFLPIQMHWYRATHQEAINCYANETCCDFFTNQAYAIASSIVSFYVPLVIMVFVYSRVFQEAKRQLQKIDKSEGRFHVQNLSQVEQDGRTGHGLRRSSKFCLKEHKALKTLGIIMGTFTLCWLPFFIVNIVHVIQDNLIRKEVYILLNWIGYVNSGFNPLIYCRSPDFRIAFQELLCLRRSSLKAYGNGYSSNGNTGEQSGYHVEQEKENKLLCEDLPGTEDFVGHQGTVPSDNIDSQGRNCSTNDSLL
CF NFkB block – inhibitors of PAF-induced NF-kB signaling, primary screen, cell-based, GFP fluorescence, uHTS | KKLEB NF-kB-GFP reporter, GFP fluorescence overnight | inhibition, % at 5 µM | 0.86% of 360,000 active;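 active = at least 50% inhibition at 5 µM, scaled per plate between neutral and stimulator controls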;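 also: PAF is a Pseudomonas aeruginosa culture filtrate used as stimulus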
KKLEB tox – cytotoxicity in KKLEB CF airway cells, primary screen, cytotoxicity control for CF NF-kB inhibitor project, cell-based, uHTS, fluorescence assay plates; activity change (cytotoxicity), % at 5 µM; AID 602141, 2011; KKLEB CF airway cells viability, ATPlite luminescence, overnight; stronger effect = lower value; cells stimulated with P. aeruginosa culture filtrate; 0.36% of 360,000 active;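 active = corrected activity change at or below -50% at 5 µM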
HIF-2a block – HIF-2a reporter inhibitors, primary screen, luminescence, 786-0 RCC cells | inhibition, % at 18.8 µM | 0.72% of 360,000 active | 786-0 RCC cells HIF-2a reporter, luciferase luminescence, overnight;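 active = inhibition of the luminescence signal of 40% or more relative to plate controls, in a single-dose primary screen at 18.75 µM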
Mdm2-MdmX confirm – retested Mdm2-MdmX interaction blockers, confirmation, cell-based, luminescence, single concentration, set 2; shares compounds with HIF-2a block; SaOS-2 split-luciferase Mdm2/MdmX complementation; inhibition, % at 8 µM; 99% of 740 active;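 active = mean inhibition of the luminescence signal across two replicates at or above 26 percent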
HIF-2a inh conf – HIF-2a reporter inhibitor retest, confirmation, luminescence, 786-0 RCC cells | HIF-2a luciferase reporter luminescence, overnight | AID 651580, 2012 | shares compounds with HIF-2a block | inhibition, % at 18.8 µM | 56% of 1,800 active;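 active = mean inhibition across four replicates of at least 40 percent at the single tested concentration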
HIF-1a counter – HIF-1a luciferase reporter signal reduction – MiaPaCa-2 cells, single concentration, counter-screen for HIF-2a inhibitor project, confirmation; inhibition, % at 18.8 µM; 72% of 1,800 active; MiaPaCa-2 HIF-1a luciferase reporter, desferoxamine, overnight; shares compounds with HIF-2a block;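 active = mean inhibition of the reporter signal across four replicates at the single tested dose of 50% or more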
Each line names hits and unclear results; the compound was inactive in the other large screens (follow-up assays come after a bar, where shown).

Cc1cc(=O)n2c(nc3ccccc32)[nH]1	none
COC(=O)C12OCC34C(CC5C(C)=C(O)C(=O)CC5(C)C3C(O)C1O)OC(=O)C(OC(=O)C=C(C)C)C24 (stereo not drawn)	Peg3 prom inh 100, TRPM1 prom inh 72, CF NFkB block 94, HIF-2a block 68 | HIF-2a inh conf 60 | HIF-1a counter 105
COc1cccc(/C=C2/CCC(CN(C)C)C2=O)c1 (stereo not drawn)	Peg3 prom inh 95.8, TRPM1 prom inh 97.5, HIF-2a block 59.8 | HIF-2a inh conf inactive | HIF-1a counter 103.4
CCN(C(=O)COC(=O)/C(=C/c1ccccc1)n1nnnc1C)C1CCCCC1	HIF-2a block 42.4 | HIF-2a inh conf inactive | HIF-1a counter 62.6
COC(=O)C[C@@H]1CC[C@H](NS(=O)(=O)c2cccc(F)c2)[C@@H](CO)O1	none (no result: Peg3 prom inh, TRPM1 prom inh, Beta2AR agonist, CF NFkB block, KKLEB tox)
CC(=O)N1CCN(c2ccc(NC(=O)c3ccc(Br)o3)cc2Cl)CC1	none
CC(=O)N(C)C1=C(N2CCOCC2)C(=O)c2ccccc2C1=O	Peg3 prom inh 82.8, TRPM1 prom inh 88.6 | Mdm2-MdmX confirm 75.2
CN1CCN(C2CN(C3CCCC3)S(=O)(=O)C2)CC1 (stereo not drawn)	none (no result: TRPM1 prom inh, Beta2AR agonist)
O=C(c1cccs1)N1C[C@@H](O)[C@H](n2cc(-c3ccc(F)cc3)nn2)C[C@@H]1c1ccc(Cl)cc1	none (no result: TRPM1 prom inh, Beta2AR agonist)
CC1=C(C(=O)Nc2ccc([N+](=O)[O-])cc2)C(c2cccc(C(F)(F)F)c2)NC(=S)N1c1ccccc1 (stereo not drawn)	Peg3 prom inh 87.7, HIF-2a block 56.4 | HIF-2a inh conf inactive | HIF-1a counter 59.6
O=C(NCc1ccccc1)C(=O)Nc1cccc(C(=O)O)c1	TRPM1 prom inh 62.8, HIF-2a block 57.6 | HIF-2a inh conf 71.4 | HIF-1a counter inactive
Cc1cccc(S(=O)(=O)c2c(N)n(/N=C/c3ccccc3)c3nc4ccccc4nc23)c1	none
C=CCn1c(C)cc(C(=O)Cn2ncc(Cl)c(Cl)c2=O)c1C	Peg3 prom inh 101.0, TRPM1 prom inh 67.4, CF NFkB block 88.5, KKLEB tox -54.1, HIF-2a block 94.0 | HIF-2a inh conf inactive | HIF-1a counter 105.3
O=C(Nc1ccc(Cl)cc1)c1nc[nH]c1C(=O)NCCN(CCNC(=O)c1[nH]cnc1C(=O)Nc1ccc(Cl)cc1)CCNC(=O)c1[nH]cnc1C(=O)Nc1ccc(Cl)cc1	Peg3 prom inh 100.9, CF NFkB block 70.9, KKLEB tox -55.6 | Mdm2-MdmX confirm 100.2
Cc1cccc(C)c1-n1nnnc1C(c1ccnc2ccccc12)N1CCN(C/C=C/c2ccccc2)CC1 (stereo not drawn)	none (no result: TRPM1 prom inh, Beta2AR agonist)
Cn1cncc1C#Cc1c(C=O)[nH]c2ccccc12	TRPM1 prom inh 62, HIF-2a block 43 | HIF-2a inh conf inactive | HIF-1a counter 88
COc1ccc(/C=C2\SC(=O)N(CCCC(=O)Nc3ccc(C(=O)O)cc3)C2=O)cc1	HIF-2a block 84.5 (no result: TRPM1 prom inh, Beta2AR agonist) | HIF-2a inh conf 97.0 | HIF-1a counter 90.6
O=S1(=O)CC(N2CC=CC2)CN1Cc1cn(Cc2ccc(F)cc2)nn1 (stereo not drawn)	none (no result: Peg3 prom inh, TRPM1 prom inh, Beta2AR agonist, CF NFkB block, KKLEB tox)
Cc1nn(-c2ccccc2)c(Cl)c1/C=N/Nc1ccc(Cl)c(C(=O)O)c1	HIF-2a block 61.1 | HIF-2a inh conf 55.7 | HIF-1a counter inactive
Brc1ccccc1/C=N/N1CCCCC1	HIF-2a block 45 | HIF-2a inh conf inactive | HIF-1a counter inactive
CCCCC[C@H](C)N1C[C@H](COCc2ccccc2)Oc2cc(N3CCC[C@H]3COC)ccc2S1(=O)=O	none (no result: Peg3 prom inh, TRPM1 prom inh, Beta2AR agonist, CF NFkB block, KKLEB tox)
